Among the test systems are PAK1; PAK2; PAK3; PAK4; PAK6; PAK7; PDGFRA; PDGFRB; PDPK1; PFTAIRE2; PHKG1; PHKG2; PIK3C2B; PIK3C2G; PIK3CA; PIK3CB.
Conditions in all cases: concentration: 1 μM, replicates: in singlicate; n = 1
In a further assay the test system is T1, PCTK1.
T1 construct: gene CDK16

For the next assay, the system named is T2, PCTK2.
T2 construct: gene CDK17

In another assay the test system is T3, PCTK3.
T3 construct: gene CDK18

Another assay has as its system T4, PFTK1.
T4 construct: gene CDK14

The structures appear in SMILES notation.
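Note: KINOMEscan kinase panel screen.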

As to `N#Cc1ccc(Oc2ccc(Nc3ncnc4cc[nH]c34)cc2Cl)cc1`, the “%Inh” value in the assay with PAK1 was found to be 35%; in the assay with PAK2, 45%; with PAK3 it was 24%; in the assay with PAK4, 19%; in the assay with PAK6 it was 27%; with PAK7, 15%. For the same compound, the “%Inh” value is 0% in the assay on PCTK1; 13% with PCTK2; 20% in the assay with PCTK3; 25% in the assay on PDGFRA; 31% in the assay on PDGFRB; 1% with PDPK1. In addition, the “%Inh” value is reported as 11% with PFTAIRE2; 17% in the assay on PFTK1; 5% in the assay on PHKG1; 18% in the assay on PHKG2; 0% in the assay on PIK3C2B; 28% with PIK3C2G. Besides, the figures for the “%Inh” value in the assay with PIK3CA and in the assay on PIK3CB were 5% and 11%, respectively.
Regarding `Fc1cccc(COc2ccc(Nc3ncnc4nn5ccccc5c34)cc2Cl)c1` [GW689066], the “%Inh” value in the assay with PAK1 turned out to be 15%; in the assay on PAK2 it was 15%; in the assay with PAK3, 8%; with PAK4 it was 15%; in the assay on PAK6, 0%; with PAK7 it was 0%. Also, the “%Inh” value is 0% in the assay with PCTK1; 0% with PCTK2; 0% with PCTK3; 0% in the assay on PDGFRA; 13% in the assay with PDGFRB; 0% in the assay with PDPK1. Moreover, the “%Inh” value with PFTAIRE2 was found to be 4%; in the assay with PFTK1, 0%; in the assay with PHKG1 it was 2%; with PHKG2, 0%; with PIK3C2B it was 0%; with PIK3C2G it was 0%. The results for the “%Inh” value in the assay with PIK3CA and in the assay on PIK3CB were 0% and 41%, respectively.
As to `O=C(Nc1n[nH]c2nc(-c3ccco3)c(Br)cc12)c1ccc(CN2CCCC2)cc1.O=C(O)[C@H](O)[C@@H](O)C(=O)O` [SB-742352], the “%Inh” value in the assay with PAK1 was 0%; in the assay with PAK2, 7%; in the assay with PAK3, 0%; with PAK4 it was 0%; in the assay on PAK6, 0%; in the assay with PAK7 it was 0%. The “%Inh” value is listed as 0% in the assay with PCTK1; 11% in the assay on PCTK2; 0% in the assay with PCTK3; 50% in the assay on PDGFRA; 99.7% in the assay with PDGFRB; 0% in the assay on PDPK1. Also, the “%Inh” value in the assay with PFTAIRE2 stood at 5%; with PFTK1 it was 0%; in the assay with PHKG1, 0%; in the assay on PHKG2, 0%; in the assay with PIK3C2B it was 0%; in the assay with PIK3C2G, 0%. The “%Inh” value in the assay with PIK3CA and in the assay with PIK3CB was 0% in each case.
In the case of `OCCOCCn1ccc2ncnc(Nc3ccc(Oc4cccc(Cl)c4)c(Cl)c3)c21`, the “%Inh” value with PAK1 is reported as 0%; in the assay on PAK2, 0%; in the assay on PAK3 it was 18%; in the assay on PAK4 it was 0%; in the assay on PAK6 it was 0%; in the assay with PAK7, 0%. Besides, the “%Inh” value is recorded as 0% in the assay on PCTK1; 0% in the assay on PCTK2; 6% in the assay with PCTK3; 0% with PDGFRA; 0% in the assay on PDGFRB; 13% with PDPK1. The “%Inh” value with PFTAIRE2 was determined as 0%; in the assay on PFTK1, 10%; with PHKG1, 0%; in the assay with PHKG2 it was 26%; in the assay with PIK3C2B, 0%; in the assay with PIK3C2G, 0%. Also, the “%Inh” value in the assay on PIK3CA and in the assay with PIK3CB was 0% throughout.
Consider `Cc1ccc(NC(=O)c2cccc(C#N)c2)cc1-c1ccc(C(=O)Nc2ccncc2)cc1` [GSK1398463], for which the “%Inh” value with PAK1 was found to be 16%; in the assay with PAK2, 21%; in the assay on PAK3, 0%; in the assay on PAK4, 0%; with PAK6, 0%; with PAK7, 1%. In addition, the “%Inh” value with PCTK1 was found to be 2%; with PCTK2, 0%; with PCTK3, 18%; in the assay with PDGFRA it was 86%; with PDGFRB, 100%; in the assay with PDPK1, 17%. Besides, the “%Inh” value came to 13% in the assay on PFTAIRE2; 27% in the assay with PFTK1; 2% in the assay on PHKG1; 0% with PHKG2; 5% in the assay on PIK3C2B; 4% in the assay with PIK3C2G. For the same compound, the entries for the “%Inh” value in the assay with PIK3CA and in the assay with PIK3CB were 6% and 0%, respectively.
Take `CCC(CC)(CC)n1cnc2c(N)ncnc21` [SKF-97620]: the “%Inh” value is listed as 10% in the assay on PAK1; 51% in the assay with PAK2; 14% in the assay with PAK3; 0% in the assay with PAK4; 0% in the assay on PAK6; 10% with PAK7. The “%Inh” value in the assay on PCTK1 is listed as 2%; in the assay on PCTK2, 0%; in the assay on PCTK3 it was 0%; in the assay with PDGFRA it was 24%; in the assay with PDGFRB, 0%; with PDPK1, 0%. Further, the “%Inh” value in the assay on PFTAIRE2 worked out at 0%; with PFTK1, 0%; in the assay on PHKG1, 0%; with PHKG2 it was 0%; with PIK3C2B, 0%; in the assay on PIK3C2G, 9%. Also, the “%Inh” value is on record as 6% with PIK3CA and 27% in the assay with PIK3CB.
Turning to `Fc1cccc(COc2ccc(Nc3ncnc4cc[nH]c34)cc2Cl)c1`, the “%Inh” value amounted to 30% in the assay on PAK1; 35% with PAK2; 10% in the assay with PAK3; 26% with PAK4; 0% in the assay with PAK6; 22% in the assay with PAK7. The “%Inh” value amounted to 5% with PCTK1; 48% with PCTK2; 10% with PCTK3; 22% in the assay with PDGFRA; 25% with PDGFRB; 4% in the assay with PDPK1. Further, the “%Inh” value in the assay with PFTAIRE2 turned out to be 17%; in the assay on PFTK1, 12%; with PHKG1 it was 0%; with PHKG2, 7%; with PIK3C2B, 32%; in the assay on PIK3C2G it was 17%. The “%Inh” value is on record as 0% with PIK3CA and 32% in the assay with PIK3CB.
On to `Nc1nc(-c2ccc3c(N)n[nH]c3c2)cc(N2CCC[C@@H](C(=O)Nc3ccccc3)C2)n1.O=C(O)C(F)(F)F.O=C(O)C(F)(F)F` [GSK2288359], for which the “%Inh” value with PAK1 is reported as 2%; in the assay on PAK2, 0%; in the assay on PAK3, 27%; in the assay on PAK4, 0%; in the assay on PAK6, 0%; with PAK7, 6%. The “%Inh” value with PCTK1 is on record as 14%; with PCTK2, 8%; in the assay on PCTK3 it was 0%; in the assay on PDGFRA, 15%; in the assay on PDGFRB it was 31%; with PFTAIRE2 it was 18%. Besides, the “%Inh” value in the assay on PFTK1 turned out to be 16%; in the assay with PHKG1 it was 0%; in the assay with PHKG2, 2%; with PIK3C2B, 1%; with PIK3C2G, 42%; in the assay with PIK3CA, 4%. Also, the “%Inh” value in the assay on PIK3CB came to 0%.

For the origin of these results see PMC5540273 (PLoS ONE, 2017).
